# According to PubChem BioAssay (Tox21):
# Results filed as inconclusive are left out. Where a call stands in place of a potency, no number is given. Active and inactive are the calls of the source. The call rests on the fitted dose curve; in most records, active means well fitted inhibition curve with a large enough effect in the signal ratio in the repeat runs (not every such curve was filed as active); inconclusive means weak or mixed curves, or effect the other way; inactive means no such curve, though single readings can be large or run the other way; the % refers to the signal ratio.
# Target: Glucocorticoid receptor (Homo sapiens) (UniProt P04150)
# Sequence (P04150 whole entry, looked up): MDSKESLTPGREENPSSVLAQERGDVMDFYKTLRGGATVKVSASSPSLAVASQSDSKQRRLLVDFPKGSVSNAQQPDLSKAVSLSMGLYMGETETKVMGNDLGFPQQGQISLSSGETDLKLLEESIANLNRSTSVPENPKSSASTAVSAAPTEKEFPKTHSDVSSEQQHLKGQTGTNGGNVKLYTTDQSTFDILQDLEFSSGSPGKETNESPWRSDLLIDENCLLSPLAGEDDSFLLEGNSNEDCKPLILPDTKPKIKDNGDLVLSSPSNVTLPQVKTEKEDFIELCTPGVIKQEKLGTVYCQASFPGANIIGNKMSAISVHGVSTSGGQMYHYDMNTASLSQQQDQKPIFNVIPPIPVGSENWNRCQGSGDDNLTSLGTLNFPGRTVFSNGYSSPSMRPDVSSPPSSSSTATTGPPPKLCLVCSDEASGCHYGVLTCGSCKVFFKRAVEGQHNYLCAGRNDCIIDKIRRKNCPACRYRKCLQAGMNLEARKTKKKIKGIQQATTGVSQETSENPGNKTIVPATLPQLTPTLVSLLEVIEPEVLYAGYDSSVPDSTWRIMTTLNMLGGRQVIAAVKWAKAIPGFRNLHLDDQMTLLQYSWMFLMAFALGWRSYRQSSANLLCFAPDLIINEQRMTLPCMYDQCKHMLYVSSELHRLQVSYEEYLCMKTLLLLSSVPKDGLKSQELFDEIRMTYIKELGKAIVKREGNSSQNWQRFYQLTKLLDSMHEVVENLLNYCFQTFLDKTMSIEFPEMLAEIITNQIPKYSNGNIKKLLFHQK
# Assay: qHTS assay to identify small molecule antagonists of the glucocorticoid receptor (GR) signaling pathway (AID 720692)
# Details: GR-bla HeLa, beta-lactamase FRET ratio, dexamethasone-stimulated, 18 h; series mostly up to 58.5 µM
# Text: U.S. Tox21 Program National Center for Advancing Translational Sciences [NCATS] NIH Chemical Genomics Center [NCGC] U.S. Environmental Protection Agency [EPA] National Institutes of Environmental Health Sciences [NIEHS] National Toxicology Program [NTP] U.S. Food and Drug Administration [FDA] Tox21 Assay Overview: The Glucocorticoid receptor (GR) is one of the members of the nuclear receptor family of ligand-dependent transcription factors. GR plays a critical role in carbohydrate, protein and lipid metabolisms and programmed cell death. CellSensor GR-bla HeLa cell line (Invitrogen) contains a beta-lactamase reporter gene under the control of the glucocorticoid response element stably integrated into HeLa cells, a cervical cancer cell line that expresses glucocorticoid receptor. The activation of the reporter gene under culture conditions can be detected by fluorescence intensity. This cell line has been used to screen the Tox21 10K compound library and to identify the compounds that inhibit the GR signaling.
# Tox21 Assay Protocol Summary: The GR-bla HeLa cells were dispensed at 1500 cells/5 ul/well in 1536-well black wall/clear bottom plates using a Multidrop Combi (ThermoFisher Scientific, Waltham, MA) dispenser. After the assay plates were incubated at a 37 C/5% CO2 incubator for 4 hours, 23 nL of compounds dissolved in DMSO, positive controls or DMSO only was transferred to the assay plate by a pintool station (Kalypsys, San Diego, CA), followed by addition of 1 uL of dexamethasone (5 nM, final concentration in the well). The plates were incubated at 37 C for 18 hours. After 1 uL of LiveBLAzerTM B/G FRET substrate was added using a Flying Reagent Dispenser (Aurora Discovery, San Diego, CA), the plates were incubated at room temperature for 2 hours, and fluorescence intensity was measured by an Envision plate reader (PerkinElmer, Shelton, CT).
# Potency means the concentration at half of the fitted maximal effect.
row,Compound,Potency
1,CC[N+]1(CC)CCC(=C(c2ccccc2)c2ccccc2)C1C (stereo not given),inactive
2,OC(CN1CCC(Cc2ccc(F)cc2)CC1)c1ccc(Cl)cc1 (stereo not given),inactive
3,O=[N+]([O-])c1ccc2[nH]ncc2c1,inactive
4,Cc1c(N)cccc1[N+](=O)[O-],inactive
5,O=C1CCCCCCCCCCCC(=O)OCCO1,inactive
6,Cc1[nH]c(C)c(Cl)c(=O)c1Cl,inactive
7,CN(Cc1ccc(C(C)(C)C)cc1)Cc1cccc2ccccc12,inactive
8,Nc1cccc(S(=O)(=O)c2cccc(N)c2)c1,inactive
9,CCCCc1ncc(/C=C(\Cc2cccs2)C(=O)O)n1Cc1ccc(C(=O)O)cc1,inactive
10,Nc1ccc(S(=O)(=O)Nc2ccccc2)cc1,inactive
11,COc1ccc(C)cc1[N+](=O)[O-],inactive
12,CCC(C)(C)CC,inactive
13,CCCCCCCC#N,inactive
14,C=CC1CC2C=CC1C2 (stereo not given),inactive
15,OC[C@H]1O[C@@H](OCCc2ccc(O)cc2)[C@H](O)[C@@H](O)[C@@H]1O,inactive
16,CC(=O)NO,inactive
17,CCCCCCCCCCCCCCOS(=O)(=O)O,inactive
18,CCC(C)c1cc(C(C)(C)C)c(O)c(C(C)(C)C)c1 (stereo not given),inactive
19,C#CCN(C)CCCOc1ccc(Cl)cc1Cl,inactive
20,Cc1oc(-c2ccccc2)nc1CCOc1cccc2c1ccn2CCC(=O)O,inactive

row,Compound,Potency
1,C=CCOc1ccccc1OCC(O)CNC(C)C (stereo not given),inactive
2,CC(C)(O)c1ccc(CNC(=O)c2cccnc2Oc2ccc(F)cc2)cc1,inactive
3,CCOCC(O)COc1ccc(NC(=O)CC[S+](C)C)cc1 (stereo not given),inactive
4,CC(CSC(=O)c1ccccc1)C(=O)N1C[C@@H](Sc2ccccc2)C[C@H]1C(=O)O (stereo not given in full),inactive
5,COC(C)(C)CCO,inactive
6,c1ccc(CNCCNCc2ccccc2)cc1,inactive
7,O=C(O)CC(=O)C(=O)O,inactive
8,O=C(OCCCCCCOC(=O)c1ccccc1)c1ccccc1,inactive
9,CCC(Cl)CCC(Cl)C(Cl)CC(Cl)C(Cl)C(Cl)CCl (stereo not given),inactive
10,NCC(=O)O,inactive
11,O=C(NCCO[N+](=O)[O-])c1cccnc1,inactive
12,Cc1cccc(C)c1NC(=O)CN(CC(=O)O)CC(=O)O,inactive
13,CC[N+](C)(CC)CCOC(=O)C(O)(c1ccccc1)C1CCCCC1 (stereo not given),inactive
14,Nc1ccccc1S(=O)(=O)c1ccccc1,inactive
15,O=C1C(O)=C(O)C(=O)C(O)=C1O,inactive
16,NC(=O)C(c1ccccc1)(c1ccccc1)[C@@H]1CCN(CCc2ccc3c(c2)CCO3)C1,inactive
17,Nc1cc(C(=O)O)c(O)c(S(=O)(=O)O)c1,inactive
18,C=CC(=O)OCCOc1ccccc1,21.9 µM (active)
19,Cc1ncc(CO)c(C=O)c1O,inactive
20,O=S(=O)(Oc1ccc(Cl)cc1)c1ccccc1,inactive
